Compound activity (PubChem)
Sampled rows, rich in hits. Any-hit rate of the full collection: about 2.4%.
POLK inh: DNA polymerase kappa (human) inhibition; Potency, µM (top dose mostly 107 µM), without a hit: at the top dose activity, negative = inhibition, most hits filed as inhibitors; Q9UBT6; hit rate 0.53% among 400,000; purified Pol kappa, fluorescent DNA synthesis assay, 10 min; also: % is scaled to controls: 0 for no effect and ±100 for the full control effect
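First, compounds were pin-transferred onto 10 nM Pol kappa. After 15 min at room temperature, substrate was added to 50 nM final. Fluorescence was then measured kinetically at 0 and 10 min.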
WRN helicase inh-1: blocks human WRN helicase. Q14191. WRN helicase unwinding, fluorescent forked duplex, kinetic. Potency, µM (titrated, usually from 114 µM), inactives show at the highest dose activity change, negative = inhibition, usual class: inhibitors. hit rate 0.46% among 360,000; also: % is scaled to controls: 0 for no effect and ±100 for the full control effect; nearly all actives have a fitted effect of over 55% in size
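WRN at 20 nM final was preincubated with compound for 15 min at room temperature; reaction started with 100 nM forked duplex oligonucleotide carrying fluorophore and quencher plus 2 mM ATP (final). Unwinding followed kinetically by red fluorescence (ex 525/em 598 nm).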
POLI inh: inhibitors of human DNA polymerase iota | Q9UNA4 | Potency, µM (doses to about 115 µM), without a hit: top-dose activity, negative = inhibition, most hits filed as inhibitors | Pol iota fluorescent replication assay, 10 min | hit rate 1% among 390,000
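Fluorescent replication assay read twice, at 0 min and 10 min after adding 50 nM (final) substrate. Enzyme (10 nM) and compounds were first incubated 15 min at room temperature; enzyme-free buffer wells were negative controls.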
Pol eta inh: blocks human DNA polymerase eta activity. Potency, µM (titrated, usually from 114 µM), inactives show at the highest dose activity change, negative = inhibition, actives largely listed as inhibitors. Q9Y253. recombinant Pol eta, fluorescent DNA replication assay. AID 588591. hit rate 1.2% among 390,000; also: % is scaled to controls: 0 for no effect and ±100 for the full control effect
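Fluorescent replication assay: 50 nM final substrate added after a 15 min room-temperature compound preincubation with 10 nM enzyme. Signal taken at 0 min and again at 10 min.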
FEN1 inh-1: inhibitors of human flap endonuclease 1; Recombinant FEN1 flap cleavage, fluorescence, 15 min; Potency, µM (titrated, usually from 114 µM), for inactives: at the top dose activity change, negative = inhibition, actives largely listed as inhibitors; P39748; hit rate 0.35% among 390,000; AID 588795; also: % is scaled to controls: 0 for no effect and ±100 for the full control effect; nearly all actives have a fitted effect of over 65% in size
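FEN1 at 10 nM, compound pretreatment for 15 min (room temperature), 50 nM final substrate to initiate; endpoint reads at 0 and 15 min; DMSO-only plates used as vehicle background.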
Pol beta inh: DNA polymerase beta (human) inhibition. P06746. Pol beta primer extension/strand displacement, fluorescence kinetic. Potency, µM (series often up to 114 µM), for inactives: at the highest dose activity change, negative = inhibition, hits mostly inhibitors. hit rate 1.3% among 340,000; also: % is scaled to controls: 0 for no effect and ±100 for the full control effect
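10 nM enzyme + cpd, 15 min RT; start with substrate 50 nM final; read 0 min and after 10 min RT. Corrected, normalized data; 4-parameter Hill curve fit.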
FEN1 inh-2: FEN1 inhibition, cherry-pick retest; shares compounds with FEN1 inh-1; FEN1 flap cleavage, TAMRA/BHQ2 fluorogenic DNA substrate; Potency, µM, most hits filed as inhibitors; hit rate 79% among 880; AID 720498; also: nearly all actives have a fitted effect of over 60% in size
WRN helicase inh-2: WRN helicase inhibition, cherry-pick retest. Potency, µM (titrated, usually from 57.1 µM), for the others: top-dose activity, negative = inhibition, most hits filed as inhibitors. AID 720497. hit rate 63% among 610. WRN helicase DNA unwinding, fluorescence kinetic. shares compounds with WRN helicase inh-1; also: nearly all actives have a fitted effect of over 65% in size
TO DNA binding: counter-screen for WRN helicase inhibitors: DNA binding; shares compounds with WRN helicase inh-1; thiazole orange DNA binding displacement, fluorescence; Potency, µM (highest dose often 57.1 µM), without a hit: at the top dose activity change, negative = inhibition, actives largely listed as inhibitors; hit rate 10% among 610; AID 720499;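 also: drop in dye fluorescence marks compound binding to DNA; % is scaled to controls: 0 for no effect and ±100 for the full control effect; nearly all actives have a fitted effect of over 60% in size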
BLM helicase inh: BLM helicase inhibition, WRN selectivity check. AID 720503. shares compounds with WRN helicase inh-1. Potency, µM (series often up to 57.1 µM), inactives show at the top dose activity change, negative = inhibition, actives largely listed as inhibitors. Recombinant BLM helicase DNA unwinding, red fluorescence. hit rate 60% among 610; also: nearly all actives have a fitted effect of over 60% in size
* = called active by the depositor; [ ] = remark or other dose. Calls follow the shape of the dose curve; as a rule, active = well fitted curve in the direction sought with a large enough effect; inconclusive = small, poorly fitted or top-dose-only effect, or another doubt; inactive = no such curve, though single readings can be large; an effect the other way counts as inactive or inconclusive. Potency is read from the fitted curve at half-maximal effect.

Results for COCC(=O)OCC(=O)N1N=C(c2ccc(Cl)cc2)CC1c1ccco1 (centres undefined) ?
POLK inh: -5%; WRN helicase inh-1: -3%; POLI inh: 64%; Pol eta inh: -9%; FEN1 inh-1: -7%; Pol beta inh: -1%

What do the screens show for `CCC[n+]1c2ccccc2cc2ccccc21`?
POLK inh: -1%; WRN helicase inh-1: inconclusive; POLI inh: inconclusive; Pol eta inh: -8%; FEN1 inh-1: inconclusive; Pol beta inh: -17%; WRN helicase inh-2: 3µM*; TO DNA binding: 1.7µM*; BLM helicase inh: 7.6µM*

What do the screens show for `Cc1nnc(-c2cccc(Br)c2)c2cn(-c3cccc(Br)c3)nc12`?
POLK inh: -15%; WRN helicase inh-1: 25µM*; POLI inh: 2%; Pol eta inh: inconclusive; FEN1 inh-1: inconclusive; Pol beta inh: -7%; WRN helicase inh-2: inconclusive; TO DNA binding: 17%; BLM helicase inh: 9.6µM*

Results for COc1cccc(NC(=O)/C=C/c2ccco2)c1 ?
POLK inh: -12%; WRN helicase inh-1: -4%; POLI inh: 20%; Pol eta inh: -15%; FEN1 inh-1: -1%; Pol beta inh: -8%

Results for COc1cc(/C=N/N=C2/SCC(=O)N2c2ccc(O)cc2)ccc1O ?
POLK inh: -8%; WRN helicase inh-1: 79µM*; POLI inh: 81%; Pol eta inh: -2%; FEN1 inh-1: -2%; Pol beta inh: 1%; WRN helicase inh-2: -8%; TO DNA binding: 32%; BLM helicase inh: -14%

How did CC(=O)c1ccc(N2CCN(C(=O)NCc3noc4ccc(C)cc34)CC2)cc1 do in these assays?
POLK inh: -21%; POLI inh: 16%; Pol eta inh: inconclusive; FEN1 inh-1: -4%; Pol beta inh: inconclusive

How did Cc1ccc2nc(CCl)[n+]([O-])c(-c3ccccc3)c2c1 do in these assays?
POLK inh: -6%; WRN helicase inh-1: 79µM*; POLI inh: -16%; Pol eta inh: -10%; FEN1 inh-1: 5%; Pol beta inh: 19%; WRN helicase inh-2: -1%; TO DNA binding: -2%; BLM helicase inh: -11%

Results for Cc1ccccc1C(=O)O/N=C(\N)c1ccc([N+](=O)[O-])cc1 ?
POLK inh: -6%; WRN helicase inh-1: 11%; POLI inh: -4%; Pol eta inh: -16%; FEN1 inh-1: 3%; Pol beta inh: 0%

What do the screens show for `Cc1ccc(-c2nnc(Nc3ccc(O)cc3)c3ccccc23)cc1S(=O)(=O)NCC1CCCO1` (centres undefined)?
POLK inh: -20%; POLI inh: 11%; Pol eta inh: -25%; FEN1 inh-1: -6%; Pol beta inh: inconclusive

How did CN(C)CCCNc1cc(N2CCN(C3CCCCC3)CC2)c2noc3c2c1C(=O)c1ccccc1-3 do in these assays?
POLK inh: -20%; POLI inh: 41%; Pol eta inh: inconclusive; FEN1 inh-1: 11µM*; Pol beta inh: -22%; FEN1 inh-2: 30*; WRN helicase inh-2: 24µM*; TO DNA binding: 213%; BLM helicase inh: 43µM*

How did CCOC(=O)c1c2c3c(cccc3n(C)c1=O)C(=O)c1ccccc1-2 do in these assays?
POLK inh: -29%; WRN helicase inh-1: -14%[57.1 µM]; POLI inh: inconclusive; Pol eta inh: inconclusive; FEN1 inh-1: inconclusive; Pol beta inh: inconclusive

What do the screens show for `O=c1c2ccccc2nc2sc(Nc3cccc(N4CCNCC4)c3)nn12`?
FEN1 inh-2: 34*; WRN helicase inh-2: 22µM*; TO DNA binding: -25%; BLM helicase inh: inconclusive

What do the screens show for `CC1CCCN(C(=O)c2ccc3c(=O)n4nc(Nc5ccccc5)sc4nc3c2)C1` (centres undefined)?
WRN helicase inh-1: -6%; Pol eta inh: -4%

Results for CC1CCN(CCCNC(=O)c2cc3c(Cl)nc4ccccc4c3s2)CC1 ?
POLK inh: 4%; WRN helicase inh-1: 37%; POLI inh: -8%; Pol eta inh: -16%; FEN1 inh-1: inconclusive; Pol beta inh: 24%; FEN1 inh-2: inconclusive

How did CN1CCc2nc(SCC(=O)Nc3ccc(OC(F)(F)F)cc3)c(C#N)c(-c3cccs3)c2C1 do in these assays?
POLK inh: -18%; WRN helicase inh-1: inconclusive; POLI inh: 16%; Pol eta inh: -7%; FEN1 inh-1: -1%; Pol beta inh: -8%; WRN helicase inh-2: 19µM*; TO DNA binding: 3.4µM*; BLM helicase inh: 24µM*

How did O=C(CCN1C(=O)/C(=C/c2cccs2)SC1=S)Nc1ccc(O)cc1 do in these assays?
POLK inh: 1%; WRN helicase inh-1: 6%; POLI inh: -6%; Pol eta inh: -18%; FEN1 inh-1: -1%; Pol beta inh: 21%

How did CC1CCCN(Cc2c(O)ccc3c2O/C(=C\c2ccco2)C3=O)C1 (centres undefined) do in these assays?
POLK inh: 35µM*; WRN helicase inh-1: 35µM*; POLI inh: 1.6µM*; Pol eta inh: 45µM*; FEN1 inh-1: inconclusive; Pol beta inh: 13µM*; WRN helicase inh-2: -9%; TO DNA binding: 331%; BLM helicase inh: -27%

What do the screens show for `CCOC(=O)C1=C(C)N=c2sc(=Cc3ccc(OCC(=O)O)cc3)c(=O)n2C1c1ccc(Cl)cc1` (centres undefined)?
WRN helicase inh-1: inconclusive; WRN helicase inh-2: 7.6µM*; TO DNA binding: 357%; BLM helicase inh: 3.4µM*
